Cdc42 wt GTP: modulators (inhibitors or activators) of GTP binding to human Cdc42 wildtype; P60953; GST-Cdc42 beads, Bodipy-GTP binding, flow cytometry; actives lie on both sides; percent activity (GTP binding), % at 10 µM; hit rate 0.2% among 190,000;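 active = percent activity GTP binding at least 20 points away from the 100% baseline, either down as inhibitor or up as activator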;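 also: median bead fluorescence of bound Bodipy-FL-GTP at 100 nM; 0% = excess unlabeled GTP control and 100% = no compound control; below 100% means less GTP binding so inhibitor and above means activator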
Target sequence (P60953 whole entry, looked up): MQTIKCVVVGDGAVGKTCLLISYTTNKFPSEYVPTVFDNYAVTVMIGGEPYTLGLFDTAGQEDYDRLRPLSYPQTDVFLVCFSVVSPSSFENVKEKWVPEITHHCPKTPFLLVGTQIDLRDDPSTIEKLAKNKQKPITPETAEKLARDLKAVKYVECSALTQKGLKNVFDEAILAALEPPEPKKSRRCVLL
Rab7 wt GTP bind: alters GTP binding to wildtype dog Rab7. hit rate 0.055% among 190,000. GTP binding activity (percent of control), % at 10 µM. GST-Rab7 beads, fluorescent GTP binding, flow cytometry; actives lie on both sides; untreated = 100%, excess cold GTP = 0%;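 active = fluorescent GTP binding to Rab7 beads changed by at least 20 points from the 100% baseline, either direction, mostly lower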;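 also: median green fluorescence of bound Bodipy-FL-GTP per Rab7 bead population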
Rab2A wt mod: changes GTP binding to wildtype dog Rab2A, up or down | hit rate 0.19% among 190,000 | GST-Rab2 wt beads, Bodipy-GTP binding, flow cytometry | GTP binding activity, % at 10 µM | P61105;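 active = GTP binding activity at least 20 points away from 100%, either lowered or raised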;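 also: 0% = beads with excess unlabeled GTP and 100% = no-compound control corrected for plate trend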
Rac1 act GTP bind: alters GTP binding to activated mutant human Rac1. percent activity (GTP binding), % at 10 µM. hit rate 0.11% among 190,000. GST-Rac1 activated beads, fluorescent GTP binding, flow cytometry; actives lie on both sides; 100% means binding = to untreated wells. P63000;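 active = GTP binding at least 20 percentage points away from the 100% baseline, in either direction, so actives lie on both sides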
Rac1 wt GTP bind: modulators of human Rac1 wildtype GTP binding; P63000; GST-Rac1 beads, fluorescent GTP binding, flow cytometry; actives lie on both sides; 0 = cold GTP competed, 100 = untreated; GTP binding activity (% of control), % at 10 µM; hit rate 0.27% among 190,000;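 active = GTP binding activity at least 20 points away from the 100% control level, either lower or higher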
HRas wt GTP bind: human HRas wildtype GTP binding, change in either direction; P01112; GST-Ras wt beads, Bodipy-FL-GTP binding, flow cytometry; actives lie on both sides; GTP binding activity, % at 10 µM; hit rate 0.14% among 190,000; AID 759;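 active = GTP binding activity at least 20% away from the 100% baseline, either lowered as inhibitor or raised as activator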;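 also: 0% = unlabeled GTP competition control and 100% = no-compound control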
Starred values were filed as active, the others as inactive; [ ] = dose if it differs, or a comment. This is a sample that favours compounds with a hit; in the whole collection about 0.38% have one here.

SMILES	Cdc42 wt GTP	Rab7 wt GTP bind	Rab2A wt mod	Rac1 act GTP bind	Rac1 wt GTP bind	HRas wt GTP bind
COc1cc(/C=C2/SC(N)=NC2=O)ccc1Oc1ccc([N+](=O)[O-])cc1[N+](=O)[O-]	91	96	91	91	94	94
O=C(/C=C/c1cccc([N+](=O)[O-])c1)OCC(=O)c1ccccc1	96	98	94	96	106	101
CCOC(=O)c1ccc(NC(=O)c2c(NC(=O)CCC(=O)O)sc3c2CCCCC3)cc1	89	100	92	89	90	93
COc1cccc(NC(=O)CN2CCN(c3ccc(F)cc3)CC2)c1	96	98	97	95	95	97
S=c1[nH]nc(-c2ccco2)n1-c1ccccc1Cl	79*	88	85	79*	77*	84
CCn1c(NCc2cccs2)nc2ccccc21	105	97	99	99	106	100
Cc1cccc(OCC(=O)N/N=C/c2ccc3c(c2)OCO3)c1	77*	92	83	78*	82	85
COc1ccc(-c2nnc(CSc3nc4ccccc4c(=O)n3C)o2)cc1OC	104	106	106	104	120*[activator]	107
Cc1ccc(-c2ccc(/C=C3\SC(N4CCOCC4)=NC3=O)o2)cc1	87	90	88	90	76*	85
CC(C)NC(=O)C12CC3CC(C1)CC(n1cnc(Cl)n1)(C3)C2	111	105	107	105	121*[activator]	106
Cc1ccc(COC(=O)c2nn(C)c(=O)c3ccccc23)cc1	96	97	93	94	97	94
O=C(Cn1cnc2c(nnn2Cc2ccccc2)c1=O)NCC1CCCO1 (stereo unspecified)	104	101	102	99	110	104
COCCNC(=O)c1cnn2c(C(F)F)cc(-c3ccccc3)nc12	83	98	87	88	79*	90
O=C(NC1CCCCCC1)c1cc(=O)[nH]c2ccc(S(=O)(=O)N3CCOCC3)cc12	97	92	94	100	98	96

High-throughput results deposited in PubChem by NMMLSC.
